The list is not random: actives were taken first. Their share in the collection is about 9%.
JMJD2A Tudor – inhibitors of human JMJD2A Tudor domain. 4.4% of 390,000 active. Potency, µM (titrated, usually from 114 µM), actives largely listed as inhibitors. O75164. AID 504339. AlphaScreen JMJD2A-Tudor / H3K4me3 peptide binding; also: nearly all actives have a fitted effect of over 50% in size
G9a inh – inhibitors of human histone lysine methyltransferase G9a; Q96KQ7; G9a H3K9 monomethylation, AlphaScreen, 2 h; Potency, µM (top dose mostly 102 µM), usual class: inhibitors; 8.8% of 350,000 active; AID 504332; also: nearly all actives have a fitted effect of over 75% in size
Target sequence (Q96KQ7 913-1193 limits assumed): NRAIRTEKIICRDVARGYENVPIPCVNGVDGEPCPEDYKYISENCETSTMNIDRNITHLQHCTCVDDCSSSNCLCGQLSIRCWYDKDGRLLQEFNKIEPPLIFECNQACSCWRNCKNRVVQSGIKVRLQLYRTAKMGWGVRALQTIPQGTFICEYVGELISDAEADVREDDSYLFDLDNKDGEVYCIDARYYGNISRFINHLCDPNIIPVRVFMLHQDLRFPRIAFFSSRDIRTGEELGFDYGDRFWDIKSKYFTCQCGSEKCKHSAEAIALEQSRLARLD
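Quantitative HTS format: methyltransferase activity on a biotin-tagged H3K9 peptide is measured by AlphaScreen, using a rabbit anti-monomethyl-H3K9 antibody with streptavidin donor and anti-IgG acceptor beads. Final levels are 20 nM enzyme, 500 nM peptide, 20 uM SAM; 2 h RT.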
BAZ2B inh – blocks human BAZ2B. Q9UIF8. AlphaScreen BAZ2B-H3K14Ac peptide displacement. Potency, µM (top dose mostly 114 µM), usual class: inhibitors. 4.4% of 360,000 active; also: nearly all actives have a fitted effect of over 60% in size
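AlphaScreen displacement: compounds (up to 110uM) incubated 30 min at room temperature with a preformed 50 nM BAZ2B/50 nM biotinylated H3K14Ac peptide complex in PBS pH 7.4 with Tween-20. Donor and acceptor beads at 10 ug/mL final added, 20 min light-protected before reading.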
HP1b binding inh – HP1-beta chromodomain-methylated histone interaction inhibition | AlphaScreen HP1-beta / biotin-H3K9me3 peptide binding | Potency, µM (series often up to 114 µM), hits mostly inhibitors | 0.56% of 390,000 active; also: nearly all actives have a fitted effect of over 70% in size
Target sequence (P83916 whole entry, looked up): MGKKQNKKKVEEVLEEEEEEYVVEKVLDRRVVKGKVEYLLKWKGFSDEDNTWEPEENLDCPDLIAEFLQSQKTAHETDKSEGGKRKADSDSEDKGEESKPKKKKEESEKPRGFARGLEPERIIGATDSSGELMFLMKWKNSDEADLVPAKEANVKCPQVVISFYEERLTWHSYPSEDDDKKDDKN
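HP1-beta protein (50 nM final) preincubated 30 min at room temperature with biotinylated H3(1-18)K9me3 peptide (50 nM) in PBS pH 7.4, 0.01% Tween-20, then compound added for 30 min. AlphaScreen streptavidin donor/nickel chelate acceptor beads (10 ug/mL final), 30 min dark, luminescence read.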
PLK1 PBD block – inhibitors of human PLK1 polo-box domain binding | P53350 | AID 720504 | Plk1 PBD binding of FITC phosphopeptide, fluorescence polarization | Potency, µM, hits mostly inhibitors | 2.8% of 360,000 active; also: series mostly up to about 57 µM; nearly all actives have a fitted effect of over 65% in size
12-LOX inh – ALOX12 (human) lipoxygenase inhibition; Potency, µM (highest dose often 108 µM), actives largely listed as inhibitors; purified 12hLO, xylenol orange hydroperoxide absorbance; 1.1% of 580,000 active
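Purified human 12hLO (150 nM final) in 25 mM Hepes, 0.01% Triton X-100, pH 7.0 was preincubated 15 min at room temperature with compound. Then 40 uM arachidonic acid was added, 30 min. Hydroperoxide was read by Fe-XO absorbance ratio 573/405 nm.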
Each line names hits and unclear results; the compound was inactive in the other large screens. Calls follow the shape of the dose curve; as a rule, active = well fitted curve in the direction sought with a large enough effect; inconclusive = small, poorly fitted or top-dose-only effect, or another doubt; inactive = no such curve, though single readings can be large; an effect the other way counts as inactive or inconclusive.

CC(C)Cn1cnc2c1c(=O)n(CC(=O)Nc1ccc3c(c1)OCCO3)c(=O)n2CC(C)C	none (no result: JMJD2A Tudor, G9a inh, BAZ2B inh, HP1b binding inh, PLK1 PBD block)
CC(OC(=O)c1ccccc1NCCO)C(=O)NCC(=O)Nc1ccc(F)c(F)c1F (configuration not stated)	G9a inh 28µM
CCOc1ccc(CN2CCN(C(=O)c3ccccc3)CC2)cc1	G9a inh inconclusive, BAZ2B inh inconclusive, HP1b binding inh inconclusive, PLK1 PBD block inconclusive, 12-LOX inh inconclusive
CN1CCN(C(=O)c2cc3c(=O)n4ccccc4nc3s2)CC1	G9a inh 50.1µM
CCOC(=O)c1c(C)[nH]c(N=Nc2ccccc2)c1C	JMJD2A Tudor 56µM, G9a inh 40µM, BAZ2B inh 35µM, HP1b binding inh 40µM, 12-LOX inh inconclusive
Cc1cc(C)cc(OCC(=O)NNC(=S)NC(=O)C2CC2)c1	G9a inh 20µM
O=C(C(c1ccccc1)c1ccccc1)N1CCN(Cc2ccncc2)CC1	JMJD2A Tudor inconclusive, G9a inh inconclusive, BAZ2B inh inconclusive, HP1b binding inh inconclusive, 12-LOX inh inconclusive
COc1cccc(CNC(=O)CSc2nnc(C)c3c(C)n(-c4ccccc4)nc23)c1	G9a inh inconclusive (no result: PLK1 PBD block)
C=C(C)CC1Nc2ccccc2NC1CC(=C)C (configuration not stated)	JMJD2A Tudor 79µM, G9a inh inconclusive, BAZ2B inh 50µM, 12-LOX inh 28µM
CC(C)NC(=O)N[C@H]1C[C@@H](c2nc(-c3ccc4c(c3)OCO4)no2)N(C)C1	12-LOX inh 22µM (no result: JMJD2A Tudor, G9a inh, BAZ2B inh, HP1b binding inh, PLK1 PBD block)
COc1ccc2ccccc2c1/C=N/NC(=O)c1nnn(-c2nonc2N)c1CN(C)C	none
O=C(NCc1ccco1)/C(=C\c1ccco1)NC(=O)c1ccccc1Cl	G9a inh inconclusive
NC(=O)c1c(NC(=O)C2CC=CCC2C(=O)O)sc2c1CCCCC2 (configuration not stated)	JMJD2A Tudor 56µM, G9a inh 8.9µM, BAZ2B inh inconclusive, HP1b binding inh inconclusive, PLK1 PBD block 27µM
NC(=O)C1CCN(Cc2cccc(OCc3ccccc3)c2)CC1	JMJD2A Tudor 2.51µM, BAZ2B inh inconclusive, HP1b binding inh inconclusive, 12-LOX inh inconclusive (no result: G9a inh)
COc1ccc(CCNC(=O)c2sc3nc4n(c(=O)c3c2C)CCC4)cc1	none
CC(=O)c1c(C)[nH]c(C(=O)CN2C(=O)NC(C)(c3ccc4c(c3)OCO4)C2=O)c1C (configuration not stated)	none
CCn1c2ccccc2c2nnc(SCC(=O)NC3CCS(=O)(=O)C3)nc21 (configuration not stated)	G9a inh 40µM
O=C(c1ccoc1)N1CCN(Cc2ccc(=O)n(CC3CC3)c2)CC1	none (no result: JMJD2A Tudor, G9a inh, BAZ2B inh, HP1b binding inh, PLK1 PBD block)
CC(C)(C)C1=CC(=O)C(=O)C(C(C)(C)C)=C1	JMJD2A Tudor 18µM, G9a inh 1.6µM, BAZ2B inh 28µM, HP1b binding inh inconclusive, PLK1 PBD block 3.8µM (no result: 12-LOX inh)
CCOc1cc(/C=C/C(=O)OCC(=O)NCc2ccco2)cc(Cl)c1OC	JMJD2A Tudor inconclusive, G9a inh 50µM, BAZ2B inh inconclusive
O=C(CCn1c(=O)[nH]c2ccccc2c1=O)N1CCN(c2cccc(C(F)(F)F)c2)CC1	none
CCOC(=O)C(NC(C)=O)(Nc1ccc(S(=O)(=O)Nc2ncccn2)cc1)C(F)(F)F (configuration not stated)	JMJD2A Tudor inconclusive, PLK1 PBD block 30µM
Cc1ccc(C(=O)NC2CCCN(c3cc(N(C)C)ncn3)C2)s1 (configuration not stated)	none (no result: JMJD2A Tudor, G9a inh, BAZ2B inh, HP1b binding inh, PLK1 PBD block)
Cc1ccccc1-n1nc(C)c2c(C(=O)NN)cc(-c3ccncc3)nc21	none
COc1ccc(-c2ccc(-c3noc(-c4ccco4)n3)c(OC)n2)cc1	none
CCC(NC(=S)NCc1ccc(F)cc1)c1ccc(C(C)C)cc1 (configuration not stated)	12-LOX inh inconclusive
Cc1ccc(NC(=O)C(C)Sc2nc3nc(C)cc(C)n3n2)cc1 (configuration not stated)	none
CC(C)(C)OC(=O)[C@H]1[C@H](c2ccc([N+](=O)[O-])cc2)C2(C(=O)c3ccccc3C2=O)C2c3ccccc3C=NN21 (some centres not stated)	JMJD2A Tudor inconclusive, G9a inh 14µM, BAZ2B inh 40µM
COc1ccc2cc(S(=O)(=O)N3CCCC(C)C3)ccc2c1 (configuration not stated)	PLK1 PBD block 26.7µM
COc1ccc(CNC(=O)C(c2ccc(C)o2)N(C(=O)c2snc(C(N)=O)c2N)c2ccccc2OC)cc1 (configuration not stated)	G9a inh 50µM
COC(=O)c1ccc2c(c1)C(C)(C)C(/C=C/c1ccc(O)cc1)=[N+]2C	JMJD2A Tudor 50µM, G9a inh 7.1µM, BAZ2B inh 28µM, HP1b binding inh inconclusive, 12-LOX inh 5.6µM
